Experimental data taken from PubChem BioAssay (NCATS).
Inconclusive results are not listed. Calls of active or inactive are those of the source. Unless noted, calls come from the whole dose curve; as a rule, active = well fitted inhibition curve with a large enough effect; inconclusive = small, poorly fitted or top-dose-only effect; inactive = flat fitted curve, though single readings scatter.

What was measured:
[1] = S16 Schwann cell PMP22 intronic element beta-lactamase assay (AID 624044; calls by dose curve; note: nearly all actives have a fitted effect of over 15% in size); conditions: S16 rat Schwann cells, PMP22 element beta-lactamase FRET, 24 h; ratio activity, negative = inhibition: at 38.3 µM (top of the series) unless noted
Summary of the method: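 Rat S16 Schwann cells with beta-Lac driven by a PMP22 intronic element, compound-treated 24 h at 37 °C. LiveBLAzer FRET B/G read: 460 nm normalized to potassium clavulanate vs DMSO; 535 nm FRET as viability; concentration-effect curves classified.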

[2] = test system: 3D7; test: qHTS profiling for inhibitors of Plasmodium falciparum proliferation (AID 504749); note: nearly all actives have a fitted effect of over 60% in size; conditions: P. falciparum in erythrocytes, SYBR Green DNA, 72 h; series mostly up to 28.7 µM
Summary of the method: (§1)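 P. falciparum-infected erythrocytes (0.3% parasitemia, 2.5% hematocrit final) were exposed to compounds for 72 h at 37 C in 5% CO2, then lysed with SYBR Green buffer overnight at room temperature; parasite DNA fluorescence was normalized to artemisinin and DMSO controls.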

[3] = test system: ATS95; test: as above; conditions: P. falciparum in erythrocytes, SYBR Green DNA, 72 h; series mostly up to 28.7 µM
Summary of the method: as §1

[4] = test system: CP185; test: as above; conditions: P. falciparum in erythrocytes, SYBR Green DNA, 72 h; series mostly up to 28.7 µM
Summary of the method: as §1

[5] = test system: CP201; test: as above; conditions: P. falciparum in erythrocytes, SYBR Green DNA, 72 h; series mostly up to 28.7 µM
Summary of the method: as §1

[6] = test system: CP211; test: as above; conditions: P. falciparum in erythrocytes, SYBR Green DNA, 72 h; series mostly up to 28.7 µM
Summary of the method: as §1

[7] = test system: CP238; test: as above; conditions: P. falciparum in erythrocytes, SYBR Green DNA, 72 h; series mostly up to 28.7 µM
Summary of the method: as §1

[8] = test system: CP252; test: as above; conditions: P. falciparum in erythrocytes, SYBR Green DNA, 72 h; series mostly up to 12.8 µM
Summary of the method: as §1

[9] = test system: CP256; test: as above; conditions: P. falciparum in erythrocytes, SYBR Green DNA, 72 h; series mostly up to 28.7 µM
Summary of the method: as §1

[10] = test system: CP266; test: as above; conditions: P. falciparum in erythrocytes, SYBR Green DNA, 72 h; series mostly up to 12.8 µM
Summary of the method: as §1

[11] = test system: CP269; test: as above; conditions: P. falciparum in erythrocytes, SYBR Green DNA, 72 h; series mostly up to 28.7 µM
Summary of the method: as §1

[12] = test system: CP286; test: as above; conditions: P. falciparum in erythrocytes, SYBR Green DNA, 72 h; series mostly up to 28.7 µM
Summary of the method: as §1

[13] = test system: CP305; test: as above; conditions: P. falciparum in erythrocytes, SYBR Green DNA, 72 h; series mostly up to 28.7 µM
Summary of the method: as §1

[14] = test system: CP315; test: as above; conditions: P. falciparum in erythrocytes, SYBR Green DNA, 72 h; series mostly up to 28.7 µM
Summary of the method: as §1

[15] = test system: CP329; test: as above; conditions: P. falciparum in erythrocytes, SYBR Green DNA, 72 h; series mostly up to 28.7 µM
Summary of the method: as §1

[16] = test system: DIV30; test: as above; conditions: P. falciparum in erythrocytes, SYBR Green DNA, 72 h; series mostly up to 28.7 µM
Summary of the method: as §1

[17] = test system: ECU; test: as above; conditions: P. falciparum in erythrocytes, SYBR Green DNA, 72 h; series mostly up to 28.7 µM
Summary of the method: as §1

[18] = test system: GB4; test: as above; conditions: P. falciparum in erythrocytes, SYBR Green DNA, 72 h; series mostly up to 28.7 µM
Summary of the method: as §1

[19] = test system: HB3; test: as above; conditions: P. falciparum in erythrocytes, SYBR Green DNA, 72 h; series mostly up to 28.7 µM
Summary of the method: as §1

[20] = test system: P94_40; test: as above; conditions: P. falciparum in erythrocytes, SYBR Green DNA, 72 h; series mostly up to 28.7 µM
Summary of the method: as §1

Measured: Potency

CCNC[C@H](O)c1cccc(O)c1
inactive: all assays above

CC1=C2[C@@H]3OC(=O)[C@@H](C)[C@@H]3CC[C@]2(C)C=CC1=O
not listed: [4] | [7] | [8] | [9]
inactive: all other assays above

CC[C@@H]1[C@@H]2C[C@H]3[C@H]4N(C)c5ccccc5[C@@]45C[C@@H]([C@@H]2[C@@H]5O)N3[C@H]1O
not listed: [20]
inactive: all other assays above

CC[C@@]1(c2ccc(N)cc2)CCC(=O)NC1=O
not listed: [1]
inactive: all other assays above

C[C@H]1CN(C2CCC(C#N)(c3ccc(F)cc3)CC2)CC[C@@]1(C(=O)O)c1ccccc1 (stereo not given in full)
inactive: all assays above

CNC[C@H](O)c1ccc(O)cc1
inactive: all assays above

CC(=O)O[C@H]1CC[C@@]2(C)C(=CC[C@@H]3[C@H]2CC[C@]2(C)C(=O)CC[C@H]32)C1
inactive: all assays above

C[N+]1(C)[C@@H]2CC[C@H]1CC(OC(=O)[C@@H](CO)c1ccccc1)C2 (stereo not given in full)
not listed: [9] | [14]
inactive: all other assays above

C[C@H](NC(C)(C)C)C(=O)c1cccc(Cl)c1
inactive: all assays above

CN(C)C(=O)Oc1cc(OC(=O)N(C)C)cc([C@@H](O)CNC(C)(C)C)c1
inactive: all assays above

C[C@@]12CC[C@H]3[C@@H](CC[C@@H]4C[C@H]5S[C@H]5C[C@]43C)[C@H]1CC[C@H]2O
inactive: all assays above

C[C@@]12CCC(=O)C=C1C=C[C@H]1[C@H]3CC[C@](O)(CCC(=O)O)[C@]3(C)CC[C@@H]12
not listed: [18] | [19]
inactive: all other assays above
